{"source": "paper PMC4552634", "about": "“A New Set of Chemical Starting Points with Plasmodium falciparum Transmission-Blocking Potential for Antimalarial Drug Discovery” (PLoS ONE, 2015)", "note": "Among all 13,000 compounds or so, about 3,200 (25%) showed an effect of 50% or more. Some of the results follow.", "data": [{"tested_on": "P. falciparum stage V gametocytes", "design": "BacTiter-Glo ATP luminescence viability of purified stage V gametocytes in 384-well plates, per cent inhibition versus DMSO", "details": "48 h, 5 µM; inhibitor", "units": {"% Inhibition": "%"}, "values": [{"compound": "O=C1OC(c2ccccc2)(c2ccccc2)CN1CC1CCN(Cc2ccc(O)c(Cl)c2)CC1", "note": "[TCMDC-136312]", "% Inhibition": 3.668}, {"compound": "CC(C)=CC1C(C(=O)n2c(N)nc3ccccc32)C1(C)C", "note": "(stereo not drawn) [TCMDC-131688]", "% Inhibition": 3.871}, {"compound": "O=C(NCc1cccc(C(F)(F)F)c1)c1ccc(CNC(=O)c2ccc(O)c(-c3ccc(Cl)c(Cl)c3)c2)cc1", "note": "[TCMDC-140834]", "% Inhibition": 9.818}, {"compound": "CCOC(=O)c1ccc2nc(-c3ccc(C(=O)NCc4ccc(C(C)(C)C)cc4)cc3)[nH]c2c1", "note": "[TCMDC-140576]", "% Inhibition": -8.95}, {"compound": "O=C(Nc1ccc2c(c1)CCN(C1CCC1)CC2)c1ccc(-n2ccnc2)cn1", "note": "[TCMDC-135973]", "% Inhibition": 3.666}, {"compound": "CC(=O)N/N=C/[C@H](CCc1ccccc1)NC(=O)[C@H](CC(C)C)NC(=O)c1ccc(F)cc1", "note": "[TCMDC-135965]", "% Inhibition": 1.649}, {"compound": "Cc1cccc2nc(-c3ccc(-c4cccc(C(=O)N5CCCCC5C(C)O)c4)s3)[nH]c12", "note": "(stereo not shown) [TCMDC-132331]", "% Inhibition": 10.35}, {"compound": "Cc1c(Cc2ccc(C(C)C)cc2)cnc2nc(N)nc(N)c12", "note": "[TCMDC-138044]", "% Inhibition": 4.775}, {"compound": "O=C(Nc1cccc(C2=NCCN2)c1)Nc1cccc(C2=NCCN2)c1", "note": "[TCMDC-124304]", "% Inhibition": -0.7345}, {"compound": "CO/C(=C\\C=C\\c1cc2cc(Cl)c(Cl)cc2[nH]1)C(=O)NC1CC2CCC(C1)N2C", "note": "(stereo not drawn) [TCMDC-139038]", "% Inhibition": 73.28}, {"compound": "Nc1nc(N)c2c(ccc3c2ccn3C2C=CCCC2)n1", "note": "(stereo not drawn) [TCMDC-137861]", "% Inhibition": 26.32}, {"compound": "O=S(=O)(c1ccccc1C(F)(F)F)C1CC2CCC(C1)N2S(=O)(=O)c1ccc(Cl)c(C(F)(F)F)c1", "note": "(stereo not shown) [TCMDC-134268]", "% Inhibition": 33.38}, {"compound": "Cc1ccc(CN2CCCN(Cc3ccc(C(=O)Nc4ccc(Cl)cc4)cc3)CC2)s1", "note": "[TCMDC-136414]", "% Inhibition": 86.68}, {"compound": "CCCc1cn2c3c(cc(C(=O)N[C@@H](Cc4ccccc4)[C@H](O)CNC4CCCCC4)cc13)N(C)S(=O)(=O)CC2", "note": "[TCMDC-135771]", "% Inhibition": 15.59}, {"compound": "Cc1noc(C)c1-c1ccc2c(Nc3ccc([N+](=O)[O-])cc3)c(C(N)=O)cnc2c1.Cl", "note": "[TCMDC-136009]", "% Inhibition": -6.074}, {"compound": "O=C(CCc1cnc[nH]1)Nc1cccc(-c2cccc(-c3nc4ccccc4[nH]3)c2)c1", "note": "[TCMDC-132151]", "% Inhibition": 78.34}, {"compound": "O=C(Nc1cccc(CN2CCCN(Cc3ccc4c(c3)OCO4)CC2)c1)c1ccc2ccccc2c1", "note": "[TCMDC-141852]", "% Inhibition": -18.83}, {"compound": "Cc1cc(NCCC(=O)NCCOc2ccccc2)nc(NCCc2ccccc2)n1", "note": "[TCMDC-134771]", "% Inhibition": 71.03}, {"compound": "COc1ccc2nccc([C@@H](O)CN3CCC(NCc4cc5c(cc4F)SCC(=O)N5)CC3)c2n1", "note": "[TCMDC-141432]", "% Inhibition": 52.03}, {"compound": "CN1CCN(c2cc(-c3cccnc3)nc(-c3ccncc3)n2)CC1", "note": "[TCMDC-125593]", "% Inhibition": 52.46}, {"compound": "CCc1nc2ccc(C(=O)OC)nc2n1Cc1ccc2oc(-c3ccccc3N)c(Br)c2c1", "note": "[TCMDC-131989]", "% Inhibition": 82.84}, {"compound": "CCCN(C(=O)c1ccccc1C)c1nnc(-c2ccccc2C)s1", "note": "[TCMDC-124386]", "% Inhibition": 7.474}, {"compound": "O=S(=O)(Nc1ccc(CCN2CCC(N3CCCCC3)CC2)cc1)c1ccc(Cl)cc1", "note": "[TCMDC-134078]", "% Inhibition": 45.94}, {"compound": "CCNc1cc(C)nc(Nc2ccc(NC(=O)c3ccccc3Cl)cc2)n1", "note": "[TCMDC-124986]", "% Inhibition": -9.535}, {"compound": "COc1ccc2nccc([C@@H](O)CN3CCC(NC(=O)/C=C/c4cccc(C)c4)CC3)c2c1", "note": "[TCMDC-141114]", "% Inhibition": -1.317}, {"compound": "CN1CCC(Oc2ccc(CN3CC[C@H](NC(=O)c4cc(F)cc(F)c4)C3)c3ccccc23)C1", "note": "(stereo partly shown) [TCMDC-135275]", "% Inhibition": 57.07}, {"compound": "CCC[C@@H]([C@@H](CC1CCCCC1)C(=O)N[C@H](C(=O)Nc1nccs1)C(C)(C)SCCOCCOCC)N(O)C=O", "note": "[TCMDC-137777]", "% Inhibition": 29.4}, {"compound": "O=C(CCC(=O)c1ccc2c3c(cccc13)CC2)NC1CCC(CN2CCC(c3c[nH]c4ccccc34)CC2)CC1", "note": "(stereo not shown) [TCMDC-139897]", "% Inhibition": 7.494}, {"compound": "O=C(O)C(F)(F)F.c1cc(-c2ccc(CNCCCn3ccnc3)cc2)cc(-c2nc3ccccc3[nH]2)c1", "note": "[TCMDC-132541]", "% Inhibition": 99.24}, {"compound": "OC(CNC12CC3CC(CC(C3)C1)C2)c1cccc(C(F)(F)F)c1", "note": "(stereo not shown) [TCMDC-131509]", "% Inhibition": -56.01}, {"compound": "N#Cc1ccc(C(=O)Nc2ccc(Cl)c(N3CCN(CCc4ccccc4)CC3)c2)cc1", "note": "[TCMDC-133534]", "% Inhibition": -15.74}, {"compound": "CC[C@@]1(O)C(=O)OCc2c1cc1n(c2=O)Cc2c-1nc1cc3c(cc1c2CN1CCN(C)CC1)OCCO3", "note": "[TCMDC-131875]", "% Inhibition": -10.57}, {"compound": "Cc1cc(N)nc2cc(CNCCc3ccccc3Br)ccc12", "note": "[TCMDC-138095]", "% Inhibition": 22.25}, {"compound": "Cc1[nH]c(C)c(-c2ccc(S(=O)(=O)c3ccc(Cl)cc3)cc2)c(=O)c1Br", "note": "[TCMDC-137414]", "% Inhibition": 77.4}, {"compound": "Cc1cc(NC(=O)c2ccsc2)ccc1OC1CCN(Cc2ccc(F)cc2)CC1", "note": "[TCMDC-133742]", "% Inhibition": 4.453}, {"compound": "CCCCCCCN(Cc1ccc(OC(C)(C)C(=O)OCC)cc1)C(=O)Nc1ccccc1OCC", "note": "[TCMDC-137534]", "% Inhibition": 46.34}, {"compound": "COc1ccc2c(-c3ccccc3)noc2c1", "note": "[TCMDC-123782]", "% Inhibition": 15.72}, {"compound": "COc1cc2ncnc(Nc3ccc(OCc4ccccc4)c(OCc4ccccc4)c3)c2cc1OC", "note": "[TCMDC-131922]", "% Inhibition": -20.12}, {"compound": "COc1ccc(C2CC(c3ccccc3)=NN2C(=O)c2ccc(Br)o2)cc1", "note": "(stereo not drawn) [TCMDC-123705]", "% Inhibition": -10.79}, {"compound": "COc1ccc2ncc(OC)c(CCN3CC[C@@H](NCc4ccc5c(n4)NC(=O)CS5)[C@H](O)C3)c2n1", "note": "[TCMDC-134668]", "% Inhibition": 10.18}, {"compound": "Cc1ccc2c(NN=Cc3ccc(N(C)C)cc3)cc(C)nc2c1", "note": "[TCMDC-142076]", "% Inhibition": -47.79}, {"compound": "CCCc1cn2c3c(cc(C(=O)N[C@@H](Cc4ccccc4)[C@H](O)CNC4CCOCC4)cc13)N(CC)S(=O)(=O)CC2", "note": "[TCMDC-135774]", "% Inhibition": 46.67}, {"compound": "CC(C)CCNC(=O)c1cnc2c(O)cccc2c1Nc1cccc(NC(=O)c2ccc(F)cc2)c1.O=C(O)C(F)(F)F", "note": "[TCMDC-139606]", "% Inhibition": 111.5}, {"compound": "NC(=O)C1CCN(Cc2ccc(-c3ccc(-c4nc5cc(C(F)(F)F)ccc5[nH]4)cc3)cc2)CC1.O=C(O)C(F)(F)F", "note": "[TCMDC-132692]", "% Inhibition": -81.89}, {"compound": "N#CCOc1c(C2CCN(CCCCNC(=O)c3ccc(-c4ccc(C(F)(F)F)cc4)cc3)CC2)ccc2c1CCCC2", "note": "[TCMDC-138769]", "% Inhibition": 92.11}, {"compound": "Cc1[nH]c(C)c(-c2ccc(OCCOc3ccc(C(F)(F)F)cn3)cc2)c(=O)c1Br", "note": "[TCMDC-135554]", "% Inhibition": 40.45}, {"compound": "CC[C@H](N=C(Nc1ccc(-c2ccccc2)cc1)Nc1ccc(C#N)cc1O)c1ccccc1", "note": "[TCMDC-140209]", "% Inhibition": -62.75}, {"compound": "CC(CN)OCn1cnc2c(N)ncnc21", "note": "(stereo not drawn) [TCMDC-137691]", "% Inhibition": 4.807}, {"compound": "COc1cc2ncnc(Nc3ccc(OCc4ccccc4)c(C(F)(F)F)c3)c2cc1OC", "note": "[TCMDC-131921]", "% Inhibition": 4.607}]}]}
